Values without a mark were called inactive. Records with an inconclusive call do not appear. Where a call stands in place of a potency, no number is given. Active and inactive are the calls of the source. Unless noted, the call rests on the fitted dose curve; in most records, active means well fitted curve in the direction sought with a large enough effect in the repeat runs; inconclusive means weak or mixed curves; inactive means no such curve, though single readings can be large; an effect the other way counts as inactive or inconclusive.
Experiments:
[1] = target: Thyrotropin-releasing hormone receptor (Homo sapiens) (UniProt P34981); assay: qHTS assay to identify small molecule antagonists of the thyrotropin-releasing hormone receptor (TRHR) signaling pathway (AID 1346877; active means well fitted inhibition curve with a large enough effect in the repeat runs, not every such curve was filed as active; further: series mostly up to about 51 µM)
Summary of the method: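 TRHR-expressing HEK293 cells loaded with calcium dye for 2 h at 37 C; compounds pre-incubated 5 min at room temperature before TRH challenge at 1 nM final. Intracellular calcium fluorescence read kinetically for 3 min; 15 concentrations in triplicate.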

[2] = Human pregnane X receptor (PXR) small molecule agonists, qHTS cell viability counter screen (AID 1346977); further: nearly all actives have a fitted effect of over 50% in size
Summary of the method: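 PXR-Luc HepG2 cells in medium with 5% charcoal-stripped FBS were pre-incubated 5hr, then exposed to compounds for 24hr at 37C. Viability was read in the same wells by CellTiter-Fluor fluorescence, reagent added after 23hr with a 1hr incubation.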

[3] = Caspase-3/7 induction in HepG2 cells by small molecules, qHTS assay (AID 1346978); further: nearly all actives have a fitted effect of over 15% in size
Summary of the method: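 Wild-type HepG2 cells, 2,000/well, settled 5 hr at 37 C and 5% CO2, then compound-treated for 17 hr; caspase-3/7 activity read by luminescent Caspase-Glo 3/7 after 30 min at room temperature.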

[4] = Caspase-3/7 induction in CHO-K1 cells by small molecules, qHTS cell viability counter screen (AID 1346979); further: nearly all actives have a fitted effect of over 35% in size
Summary of the method: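 Wild-type CHO-K1 cells were seeded at 1,500 per well, rested 5hr at 37 C, then exposed to compounds in DMSO. After 16hr, CellTiter-Fluor reagent was added and fluorescence read 1hr later as the viability measure.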

[5] = Caspase-3/7 induction in CHO-K1 cells by small molecules, qHTS assay (AID 1346980); further: nearly all actives have a fitted effect of over 15% in size
Summary of the method: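 Wild-type CHO-K1 cells exposed to compounds for 17hr at 37 C, 5% CO2. Caspase-3/7 activity then measured by Caspase-Glo 3/7 luminescence after 30min at room temperature.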

[6] = Caspase-3/7 induction in HepG2 cells by small molecules, qHTS cell viability counter screen (AID 1346981); further: series mostly up to about 92 µM; nearly all actives have a fitted effect of over 30% in size
Summary of the method: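 Wild-type HepG2 cells, 2,000/well, settled 5 hr at 37 C, 5% CO2 before compound addition. Viability read by CellTiter-Fluor fluorescence, reagent added after 16 hr compound exposure, then 1 hr at 37C, in the same wells as the caspase read.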

[7] = target: Nuclear receptor subfamily 1 group I member 2 (Homo sapiens) (UniProt O75469); assay: Human pregnane X receptor (PXR) small molecule agonists, qHTS assay (AID 1346982); further: nearly all actives have a fitted effect of over 35% in size; further: potency means the concentration at half of the fitted maximal effect
Summary of the method: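 PXR-Luc HepG2 reporter cells (CYP3A4-driven luciferase) in 5% charcoal-stripped FBS medium, plated 5 h before compound addition, then treated 24 h at 37C. Luciferase read by ONE-Glo luminescence after 30 min at room temperature.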

[8] = target: Nuclear receptor subfamily 1 group I member 2 (Rattus norvegicus) (UniProt Q9R1A7); assay: Rat pregnane X receptor (rPXR) activation by small molecules, qHTS assay (AID 1346983); settings: rPXR luciferase reporter cells, One-Glo luminescence, 24 h; max activation: hits give high values; further: nearly all actives have a fitted effect of over 20% in size
Summary of the method: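 Cell-based rPXR activation assay: rPXR cells, 2,000 per well, rested 5hr at 37 C, then exposed to compounds in DMSO for 24 hr at 37 C. Luciferase activity read by One-Glo luminescence after 30 min at room temperature.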

[9] = qHTS assay to identify small molecule agonists of the TGF-beta/Smad signaling pathway (AID 1346859; active means well fitted activation curve with a large enough effect in the signal ratio in the repeat runs, not every such curve was filed as active; the % refers to the signal ratio; further: series mostly up to about 77 µM)
Summary of the method: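 HEK 293T cells stably carrying a beta-lactamase reporter driven by the Smad binding element were seeded overnight, exposed to DMSO-dissolved compounds for 5 hr at 37 C, 5% CO2, then loaded with FRET substrate for 2 hr at room temperature.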

Chain of Nuclear receptor subfamily 1 group I member 2 (Rattus norvegicus) (Q9R1A7 whole entry, looked up): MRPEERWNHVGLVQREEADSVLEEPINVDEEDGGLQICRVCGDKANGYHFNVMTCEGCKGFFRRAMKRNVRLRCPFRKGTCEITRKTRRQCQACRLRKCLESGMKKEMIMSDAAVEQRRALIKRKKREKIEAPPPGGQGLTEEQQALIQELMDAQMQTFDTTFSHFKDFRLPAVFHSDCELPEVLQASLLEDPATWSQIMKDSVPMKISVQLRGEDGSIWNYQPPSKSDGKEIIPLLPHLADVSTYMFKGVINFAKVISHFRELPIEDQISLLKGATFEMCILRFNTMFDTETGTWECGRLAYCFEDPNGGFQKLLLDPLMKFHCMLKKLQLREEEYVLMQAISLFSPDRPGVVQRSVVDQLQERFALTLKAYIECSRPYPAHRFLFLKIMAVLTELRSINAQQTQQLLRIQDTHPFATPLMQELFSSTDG
Chain of Nuclear receptor subfamily 1 group I member 2 (Homo sapiens) (O75469 whole entry, looked up): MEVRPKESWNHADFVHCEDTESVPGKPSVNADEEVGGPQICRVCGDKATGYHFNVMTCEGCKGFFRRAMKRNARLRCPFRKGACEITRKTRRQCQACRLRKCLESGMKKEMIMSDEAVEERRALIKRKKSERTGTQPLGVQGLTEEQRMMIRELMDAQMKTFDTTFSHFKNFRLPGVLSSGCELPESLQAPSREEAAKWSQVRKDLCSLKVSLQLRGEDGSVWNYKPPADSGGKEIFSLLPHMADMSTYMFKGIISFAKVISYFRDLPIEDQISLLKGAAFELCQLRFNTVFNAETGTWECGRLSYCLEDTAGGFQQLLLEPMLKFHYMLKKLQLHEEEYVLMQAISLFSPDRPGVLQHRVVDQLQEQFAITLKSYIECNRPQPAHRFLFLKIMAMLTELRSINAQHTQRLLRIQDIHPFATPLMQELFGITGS
Chain of Thyrotropin-releasing hormone receptor (Homo sapiens) (P34981 whole entry, looked up): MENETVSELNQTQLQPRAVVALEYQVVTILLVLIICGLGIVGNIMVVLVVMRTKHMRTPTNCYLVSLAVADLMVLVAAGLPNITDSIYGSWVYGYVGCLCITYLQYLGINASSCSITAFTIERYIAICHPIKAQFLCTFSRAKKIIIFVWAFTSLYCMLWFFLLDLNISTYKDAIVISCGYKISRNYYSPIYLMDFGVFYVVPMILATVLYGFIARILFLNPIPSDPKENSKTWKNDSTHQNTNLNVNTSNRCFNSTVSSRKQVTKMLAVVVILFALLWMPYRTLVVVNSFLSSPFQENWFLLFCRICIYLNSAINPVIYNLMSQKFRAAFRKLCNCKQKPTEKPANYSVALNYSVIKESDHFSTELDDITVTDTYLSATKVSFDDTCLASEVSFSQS

Structure (SMILES) | outcome [1] | outcome [2] | outcome [3] | Potency [4] | outcome [5] | outcome [6] | Potency [7] | max activation [8] | outcome [9]
CCOC(=O)COc1ccc2c(C)c(CCN(CC)CC)c(=O)oc2c1Cl | inactive | inactive | inactive | inactive | inactive | inactive | inactive | 4.23% | 
CCNC(=O)C(C)OC(=O)Nc1ccccc1 (stereo not given) |  | inactive | inactive |  | inactive | inactive | inactive |  | inactive
CCOCCOCCOC(C)=O |  | inactive | inactive |  |  | inactive | inactive |  | inactive
O=C1CCCc2c(O)cccc21 |  | inactive | inactive |  | inactive | inactive | inactive |  | inactive
Cc1cc2c(cc1CC(=O)c1sccc1S(=O)(=O)Nc1onc(C)c1Cl)OCO2 |  |  | inactive |  | inactive | inactive |  |  | inactive
CN1C(CCl)Nc2cc(Cl)c(S(N)(=O)=O)cc2S1(=O)=O (stereo not given) |  | inactive | inactive |  | inactive | inactive |  | -9.91% | inactive
COCc1nnc(-c2ccc[n+]([O-])c2)n1-c1c(Cl)c(Cl)cc2[nH]c(=O)c(=O)[nH]c12 |  | inactive | inactive |  | inactive | inactive |  |  | inactive
Cc1cc(C)c(C)c(C)c1 |  |  | inactive | inactive |  | inactive | inactive |  | inactive
CC(=O)c1ccc2ccc3ccccc3c2c1 |  | inactive | inactive |  | inactive | inactive | 60.8 µM (active) |  | inactive
CC(=O)Nc1ccc(OCCOCCOc2ccc(NC(C)=O)cc2)cc1 |  | inactive | inactive |  | inactive | inactive | inactive | -0.187% | inactive
O=CN1CCCCC1 |  |  | inactive | inactive | inactive | inactive | inactive |  | inactive
CCCCC(CC)COC(=O)CC#N (stereo not given) |  |  | inactive | inactive | inactive | inactive |  |  | inactive
CCCCN=C(N)N=C(N)N |  |  | inactive |  | inactive | inactive | inactive | -2.74% | inactive
CCCC(=O)C(CC)Sc1ccoc1C (stereo not given) |  | inactive | inactive |  |  |  | inactive |  | inactive
Cc1cccc(N)n1 |  | inactive | inactive |  | inactive | inactive | inactive |  | inactive
CC(=O)OCC(=O)[C@@]1(O)CC[C@H]2[C@@H]3CCC4=CC(=O)C=C[C@]4(C)[C@H]3[C@@H](O)C[C@@]21C |  |  | inactive |  | inactive | inactive | inactive |  | inactive

Reference: PubChem BioAssay (Tox21)
